# Assay results published in PubChem BioAssay (NCI).
# This is part of a sample that, as a whole, favours compounds with a hit. Of some 79,000 tested, about 15% had one in any assay. Unmarked numbers belong to inactive results. Calls of active or inactive are those of the source. Rule as the data show it: active = growth inhibition above about 70%; inactive = the rest.
# Test: NCI Yeast Anticancer Drug Screen. Data for the wt2 strain (AID 169);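 also: 0% = growth of vehicle-treated yeast cultures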
# Conditions: S. cerevisiae wt2 strain growth inhibition; at 3.7 µM; stronger effect = higher value
# Method in brief: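 The panel's yeast strains carry defined changes in DNA repair or cell cycle genes. Each strain is grown with compound, and growth loss is scored relative to vehicle.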
row,Structure (SMILES),growth inhibition
1,CCCNC(=O)OCc1c(COC(=O)NCCC)c(-c2ccc(Cl)c(Cl)c2)n2c1CCC2,-16%
2,O=C(Cc1ccccc1)NN1C(=O)C(Cl)C1c1cc(Br)cc(Br)c1O (stereo unspecified),10%
3,CCOC(=O)C(Cc1c2ccccc2cc2ccccc12)(NC(C)=O)C(=O)OCC,-3%
4,O=[N+]([O-])/C=C/c1cc2ccc3ccccc3c2[nH]1,57%
5,Fc1ccc(Nc2ccc3ccccc3c2)cc1,8%
6,O=S1(=O)CCC2=CC(C(F)(F)F)=CC(C(F)(F)F)=CN21,14%
7,O=C(Cc1ccccc1)NNc1nc(NNC(=O)c2ccncc2)nc(Nc2ccc([N+](=O)[O-])cc2)n1,10%
8,CCCCS/C(=C(/C#N)C(N)=O)c1cc2c([nH]1)CCCC2,-17%
9,O=C(O)c1ccccc1C(=O)OC1CCc2ccccc2C1 (stereo unspecified),-6%
10,CCOC(=O)/C(=C\c1cccc(C)c1)C(C)=O,23%
11,NC(=S)N/N=C1\c2ccccc2CCC1CCC1(O)CCc2ccccc2C1=O (stereo unspecified),-7%
12,Cc1cccc2c(Cl)c3cccc(C)c3nc12,-3%
13,CC(C)OC(=O)NNc1c(Cl)cc(Cl)cc1Cl,3%
14,Nc1ccc2c(c1)C(=O)c1c(F)cccc1-2,0%
15,N#CSCC1COc2ccccc2O1 (stereo unspecified),-51%
16,Cc1ccc(S(=O)(=O)NC(=O)C2C(=O)CC3(CCCCC3)CC2=O)cc1,-28%
17,CC1=NN(C(=O)c2ccccc2O)C(=O)/C1=C/c1ccco1,31%

# Same assay, conditions: S. cerevisiae wt2 strain growth inhibition; at 11.0 µM; stronger effect = higher value
row,Structure (SMILES),growth inhibition
1,CC(CN(C)C)C(=O)/C=C/c1ccc(Cl)c(Cl)c1 (stereo unspecified),14%
2,CCCCCCNCCCNc1c2cc(OC)ccc2nc2cccc([N+](=O)[O-])c12,12%
3,NC(=S)N1N=C2c3ccccc3CC[C@H]2[C@@H]1c1ccc(Cl)cc1,11%
4,C/C(=N/NC(=S)Nc1ccccc1C)c1ccccn1,-5%
5,O=C1/C(=C/c2ccc(Cl)c(Cl)c2)CNC/C1=C\c1ccc(Cl)c(Cl)c1,-12%
6,CC(C)OP(=O)(OC(C)C)C(=NCCO)NNc1ccc([N+](=O)[O-])cc1,8%
7,N#CCC(=O)N/N=C(\c1ccccc1)C(c1ccccc1)C1(O)C(=O)Nc2c(Cl)ccc(Cl)c21 (stereo unspecified),-3%
8,CC(C)(CN1CCCCC1)C(=O)CC(SCCS(=O)(=O)O)c1ccccc1 (stereo unspecified),5%
9,COC1=CCC23C(=O)C=CC(=O)C2(C1)C(=O)c1ccccc1C3=O (stereo unspecified),23%
10,CCCCN(CCCC)c1ccc(N=Nc2ccc(S(=O)(=O)O)cc2)cc1,89% (active)
11,c1ccc2nc3c(nc2c1)sc1ccccc13,6%
12,O=C1c2ccccc2-c2ccc(N=Cc3ccccc3)cc21,18%
13,CNC(=S)N/N=C(/C)CCC/C(C)=N/NC(=S)NC,78% (active)
14,Nc1ccc(/C=C/c2ccc3cccnc3c2)cc1,-2%
15,CCOC(=O)Nc1ccc(C)c(NC(=O)OCC)c1,10%
16,CCN(CC)CCNc1ccc2nc(C)n3c4ccc(OC)cc4c(=O)c1c23,-24%
17,C[N+](C)([O-])CCCNc1c2ccccc2nc2cccc([N+](=O)[O-])c12,26%
18,CCCNC(=O)OCc1c(COC(=O)NCCC)c(-c2ccc(Cl)c(Cl)c2)n2c1CCC2,-27%
19,O=C(Cc1ccccc1)NN1C(=O)C(Cl)C1c1cc(Br)cc(Br)c1O (stereo unspecified),88% (active)
20,CCOC(=O)C(Cc1c2ccccc2cc2ccccc12)(NC(C)=O)C(=O)OCC,-4%
21,O=[N+]([O-])/C=C/c1cc2ccc3ccccc3c2[nH]1,87% (active)
22,Fc1ccc(Nc2ccc3ccccc3c2)cc1,-1%
23,O=S1(=O)CCC2=CC(C(F)(F)F)=CC(C(F)(F)F)=CN21,51%
24,O=C(Cc1ccccc1)NNc1nc(NNC(=O)c2ccncc2)nc(Nc2ccc([N+](=O)[O-])cc2)n1,41%
25,CCCCS/C(=C(/C#N)C(N)=O)c1cc2c([nH]1)CCCC2,-16%
26,O=C(O)c1ccccc1C(=O)OC1CCc2ccccc2C1 (stereo unspecified),-9%
27,CCOC(=O)/C(=C\c1cccc(C)c1)C(C)=O,69%
28,NC(=S)N/N=C1\c2ccccc2CCC1CCC1(O)CCc2ccccc2C1=O (stereo unspecified),13%
29,Cc1cccc2c(Cl)c3cccc(C)c3nc12,-2%
